Assay results published in PubChem BioAssay (NCATS).
Inconclusive results are not listed. Entries that show only a call come without a potency. Calls of active or inactive are those of the source. Unless noted, the call rests on the fitted dose curve; in most records, active means well fitted curve in the direction sought with a large enough effect; inconclusive means small, poorly fitted or top-dose-only effect, or another doubt; inactive means no such curve, though single readings can be large; an effect the other way counts as inactive or inconclusive.

What was measured:
[1] = Cell Viability - LYMP1-002 - Assay at 16 hr (AID 948); conditions: LYMP1-002 lymphoblastoid cell viability; series mostly up to 92.2 µM; further: potency means the concentration at half of the fitted maximal effect
How it was run: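 In this qHTS, lymphoblastoid LYMP1-002 cells (human) receive compounds for 16 hr at 37 C. Viability is taken from CellTiter-Glo ATP luminescence, and AC50 derives from standard Hill fits.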

[2] = MultiTox-Fluor Cytotoxicity Assay - LYMP1-003 - Dead Cells (AID 961); conditions: LYMP1-003 lymphoblastoid cells, dead-cell protease fluorescence; series mostly up to 92.2 µM;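 further: cells exposed to compound for 16 h at 37 °C; nearly all actives have a fitted effect of over 70% in size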; further: potency means the concentration at half of the fitted maximal effect
How it was run: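 LYMP1-003 lymphoblastoid, 2500 cells/well, 5 hr settle then 16 hr cpd at 37 C; MultiTox-Fluor reagent 60 min RT; Ex/Em 485/520 dead-cell signal; norm. DMSO = 0%, 15 uM tetraoctylammonium bromide = 100%; Hill AC50.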

[3] = MultiTox-Fluor Cytotoxicity Assay - LYMP1-003 - Live Cells (AID 962); conditions: LYMP1-003 lymphoblastoid cells, MultiTox-Fluor live-cell protease fluorescence; series mostly up to 92.2 µM;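 further: cells exposed to compound for 16 hours at 37 °C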; further: potency means the concentration at half of the fitted maximal effect
How it was run: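 qHTS, 1536-well; 2500 cells/well LYMP1-003; 5 hr 37 C settle; cpd 16 hr 37 C; MultiTox-Fluor reagent 60 min RT; live-cell protease fluor. 405/510; Hill-fit AC50; tetraoctylammonium bromide pos. ctrl.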

[4] = Cell Viability - LYMP1-003 - Assay at 24 hr (AID 963); conditions: LYMP1-003 lymphoblastoid cell viability; series mostly up to 92.2 µM; further: potency means the concentration at half of the fitted maximal effect
How it was run: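 Cells seeded at 2500/well, 5 hr at 37 C; compounds added; 24 hr at 37 C; CellTiter-Glo added, 30 min room temperature; luminescence read. Decrease in ATP taken as cytotoxicity, AC50 from Hill modelling.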

[5] = Cell Viability - LYMP2-003 (AID 965); conditions: LYMP2-003 lymphoblastoid cell viability; series mostly up to 92.2 µM;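 further: cells exposed to compounds for 24 h before reading; nearly all actives have a fitted effect of over 50% in size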; further: potency means the concentration at half of the fitted maximal effect
How it was run: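 qHTS, human lymphoblastoid line, 2500 cells/well, complete medium. 24 h drug, 37 C. ATP-based luminescent readout; Hill-fit AC50.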

[6] = MultiTox-Fluor Cytotoxicity Assay - LYMP1-002 - Live Cells (AID 955); conditions: LYMP1-002 lymphoblastoid live-cell protease fluorescence viability; series mostly up to 46.1 µM;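 further: cells exposed to compound for 16 hours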; further: potency means the concentration at half of the fitted maximal effect
How it was run: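 Read-out is live-cell protease activity (cell-permeant GF-AFC substrate, fluorescence Ex/Em=405/510), where a decrease indicates acute toxicity. Human lymphoblastoid cells were treated 16 hours at 37 C in a concentration series, and AC50 values came from standard Hill modelling.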

[7] = MultiTox-Fluor Cytotoxicity Assay - LYMP1-002 - Dead Cells (AID 960); conditions: LYMP1-002 lymphoblastoid cells, dead-cell protease fluorescence; series mostly up to 46.1 µM; further: nearly all actives have a fitted effect of over 60% in size; further: potency means the concentration at half of the fitted maximal effect
How it was run: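 LYMP1-002 cells 2500/well; 5 hr 37 C pre-incubation; compound 16 hr 37 C; MultiTox-Fluor reagent 60 min RT; dead-cell fluor Ex/Em 485/520. Norm. to DMSO (0%) vs 15 uM tetraoctylammonium bromide (100%); Hill AC50.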

[8] = molecular target: Pyruvate kinase PKM (Homo sapiens) (UniProt P14618); experiment: qHTS Assay for Activators of Human Muscle Pyruvate Kinase (AID 954; active means well fitted curve in the direction sought with a large enough effect, not every such curve was filed as active); conditions: purified human muscle pyruvate kinase, luciferase-coupled luminescence, 1 h; series mostly up to 57.5 µM
Chain of Pyruvate kinase PKM (Homo sapiens) (P14618 whole entry, looked up): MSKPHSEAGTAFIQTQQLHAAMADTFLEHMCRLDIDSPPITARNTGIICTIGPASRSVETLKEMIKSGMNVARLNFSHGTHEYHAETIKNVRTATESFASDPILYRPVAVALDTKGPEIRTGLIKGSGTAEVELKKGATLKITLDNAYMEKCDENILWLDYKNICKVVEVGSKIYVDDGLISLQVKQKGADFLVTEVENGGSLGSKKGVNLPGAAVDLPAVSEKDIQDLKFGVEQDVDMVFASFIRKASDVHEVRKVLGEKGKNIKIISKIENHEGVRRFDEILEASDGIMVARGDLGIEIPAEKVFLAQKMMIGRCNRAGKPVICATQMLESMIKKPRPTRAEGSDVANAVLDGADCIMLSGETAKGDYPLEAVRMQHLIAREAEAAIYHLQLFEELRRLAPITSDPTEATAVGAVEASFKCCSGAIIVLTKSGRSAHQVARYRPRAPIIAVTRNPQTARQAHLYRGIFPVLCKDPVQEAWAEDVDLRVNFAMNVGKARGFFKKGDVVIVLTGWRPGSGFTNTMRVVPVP
How it was run: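 Reaction: 0.1 nM purified PKM2 with 0.5 mM phosphoenolpyruvate and 0.1 mM ADP, room temperature, 1 h. Readout: luciferase-based ATP luminescence after stop reagent. Activators judged against a 0.3 nM enzyme column.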

SMILES	Potency [1]	Potency [2]	Potency [3]	Potency [4]	Potency [5]	Potency [6]	Potency [7]	outcome [8]
COc1cc(/C=C/C(=O)CC(=O)/C=C/c2ccc(O)c(OC)c2)ccc1O	50100 nM (active)	50100 nM (active)	inactive	50100 nM (active)	31600 nM (active)			
Nc1ccc([N+](=O)[O-])cc1O	inactive	inactive	inactive	inactive	inactive	inactive	inactive	
CC1(C)S[C@@H]2[C@H](NC(=O)[C@H](N)c3ccccc3)C(=O)N2[C@H]1C(=O)O	inactive	inactive	inactive	inactive	inactive	inactive	inactive	
O=C(O)c1cc(O)c(O)c(O)c1	inactive	inactive	inactive	inactive		inactive		
CN(C)c1ccc(C(=C2C=CC(=[N+](C)C)C=C2)c2ccccc2)cc1	1580 nM (active)	2000 nM (active)	2000 nM (active)	2000 nM (active)	501 nM (active)	1580 nM (active)	1580 nM (active)	
NCCO	inactive	inactive	inactive	inactive	inactive	inactive	inactive	
O=C(O)/C=C\C(=O)O	inactive	inactive	inactive	inactive	inactive	inactive	inactive	
O=C1CN(/N=C/c2ccc([N+](=O)[O-])o2)C(=O)N1	inactive	inactive			inactive	inactive	inactive	
N.N.O=C(O)C1(C(=O)O)CCC1.[Pt]								inactive
CN(C)CCC(c1ccc(Cl)cc1)c1ccccn1 (centres undefined)	inactive	inactive	inactive	inactive	inactive	inactive	inactive	
COc1cccc(C(=O)NCCN2CCN(c3ccc(Cl)cc3)CC2)c1								inactive
